Among the test systems are HCT-15 colon; HT29 colon; SNB-75 CNS; SNB-19 CNS; U251 CNS; PC-3 prostate; SK-MEL-5 melanoma; UACC-62 melanoma; LOX IMVI melanoma; SK-MEL-28 melanoma; SK-MEL-2 melanoma; EKVX NSCLC; SN12C renal; UO-31 renal; TK-10 renal; ACHN renal; CCRF-CEM leukemia.
What all share (experiment): NCI-60 one-dose screen, 48 h (100 = growth as untreated, 0 = no growth, -100 = all killed)
A further assay deals with CAKI-1 renal. The settings on record: 10 µM unless noted.
A further assay relates to A498 renal. The settings on record: 10 µM unless noted.
The next assay relates to HL-60(TB) leukemia. As to conditions: 10 µM unless noted.

This is part of a sample that, as a whole, favours compounds with a hit. Of some 83,000 tested, about 20% had one in any assay.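 The test compound was applied at a single concentration to cells in 96-well plates for 48 hours, and percent growth was recorded.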 Unmarked numbers belong to inactive results. Activity calls are given as the source filed them. Rule for the calls: active = growth percent below 10; inactive = the rest.

Regarding `C[C@]12CCC(=O)C[C@@H]1CC[C@@H]1[C@@H]2CC[C@]2(C)[C@@H](OC(=O)N(CCCl)N=O)CC[C@@H]12`, the growth in the assay with HCT-15 colon (10 µM unless noted) was 27.9%; with HT29 colon (10 µM unless noted), 31.6%; in the assay with SNB-75 CNS (10 µM unless noted), 39.4%; in the assay on SNB-19 CNS (10 µM unless noted), 31%; in the assay on U251 CNS (10 µM unless noted), 16.1%; with PC-3 prostate (10 µM unless noted), 36.3%. Moreover, the growth was 22.8% in the assay on SK-MEL-5 melanoma (10 µM unless noted); 13.5% with UACC-62 melanoma (10 µM unless noted); 22.6% in the assay on LOX IMVI melanoma (10 µM unless noted); 63.1% in the assay with SK-MEL-28 melanoma (10 µM unless noted); 17.7% in the assay with SK-MEL-2 melanoma (10 µM unless noted); 69.9% with EKVX NSCLC (10 µM unless noted). For the same molecule, the growth is 24% with SN12C renal (10 µM unless noted); 25.4% in the assay on UO-31 renal (10 µM unless noted); 32.9% in the assay with TK-10 renal (10 µM unless noted); 9.18% (active) in the assay with ACHN renal (10 µM unless noted); 5.32% (active) in the assay on CAKI-1 renal; 43.5% with A498 renal. Further, the growth is -10.5% (active) with HL-60(TB) leukemia and 14.7% in the assay with CCRF-CEM leukemia (10 µM unless noted).
For the molecule `C/C(=C\c1ccn(-c2ccc(N)cc2F)n1)[C@@H]1C[C@@H]2O[C@]2(C)CCC[C@H](C)[C@H](O)[C@@H](C)C(=O)C(C)(C)[C@@H](O)CC(=O)O1`, the growth in the assay on HCT-15 colon (10 µM unless noted) was 14%; with HT29 colon (10 µM unless noted) it was 13.1%; in the assay on SNB-75 CNS (10 µM unless noted), -6.93% (active); in the assay on SNB-19 CNS (10 µM unless noted) it was 26%; in the assay with U251 CNS (10 µM unless noted) it was 18.9%; in the assay on PC-3 prostate (10 µM unless noted) it was 17%. Besides, the growth was 8.85% (active) in the assay with SK-MEL-5 melanoma (10 µM unless noted); 11.6% with UACC-62 melanoma (10 µM unless noted); 27.3% in the assay on LOX IMVI melanoma (10 µM unless noted); 54.5% in the assay on SK-MEL-28 melanoma (10 µM unless noted); 13.5% with SK-MEL-2 melanoma (10 µM unless noted); 46.7% in the assay on EKVX NSCLC (10 µM unless noted). Also, the growth in the assay with SN12C renal (10 µM unless noted) was 29.3%; with UO-31 renal (10 µM unless noted) it was 29.1%; with TK-10 renal (10 µM unless noted), 48.3%; with ACHN renal (10 µM unless noted) it was 38.9%; with CAKI-1 renal it was 41.4%; with A498 renal, 0.324% (active). Further, the growth in the assay on HL-60(TB) leukemia is 3.32% (active); in the assay with CCRF-CEM leukemia (10 µM unless noted), 12.9%.
For `CC(=O)OCC1OC([S-])C(OC(C)=O)C(OC(C)=O)C1OC(C)=O.[Au+].c1ccc(CN2[CH-]N(Cc3ccccc3)C(c3ccccc3)=C2c2ccccc2)cc1`, the growth in the assay on HCT-15 colon (4.75 µM) was -57.5% (active); in the assay with HCT-15 colon (10 µM), -79.8% (active); in the assay on HT29 colon (4.75 µM), 0.406% (active); in the assay with HT29 colon (10 µM), 16.4%; with SNB-75 CNS (4.75 µM) it was 26.1%; in the assay on SNB-75 CNS (10 µM), 3.87% (active). Also, the growth was -49.9% (active) in the assay on SNB-19 CNS (4.75 µM); -80.3% (active) with SNB-19 CNS (10 µM); -72.4% (active) in the assay with U251 CNS (4.75 µM); -84% (active) in the assay with U251 CNS (10 µM); 4.86% (active) in the assay on PC-3 prostate (4.75 µM); 9.73% (active) in the assay on PC-3 prostate (10 µM). The growth in the assay on SK-MEL-5 melanoma (4.75 µM) was -50.5% (active); in the assay on SK-MEL-5 melanoma (10 µM), 16.8%; with UACC-62 melanoma (4.75 µM), -18.6% (active); with UACC-62 melanoma (10 µM) it was 3.54% (active); with LOX IMVI melanoma (4.75 µM) it was -82.1% (active); in the assay on LOX IMVI melanoma (10 µM) it was -86.2% (active). The growth is 10% with SK-MEL-28 melanoma (4.75 µM); 20.2% in the assay on SK-MEL-28 melanoma (10 µM); -22.7% (active) in the assay on SK-MEL-2 melanoma (4.75 µM); -30.8% (active) in the assay with SK-MEL-2 melanoma (10 µM); 8.29% (active) in the assay on EKVX NSCLC (4.75 µM); -13.6% (active) in the assay on EKVX NSCLC (10 µM). Also, the growth in the assay on SN12C renal (4.75 µM) was -15.1% (active); in the assay with SN12C renal (10 µM), -49% (active); in the assay on UO-31 renal (4.75 µM), 3.56% (active); in the assay on UO-31 renal (10 µM), -70.5% (active); in the assay on TK-10 renal (4.75 µM), 5.22% (active); in the assay on TK-10 renal (10 µM), -41.6% (active). Further, the growth is -18.5% (active) in the assay with ACHN renal (4.75 µM); -39.3% (active) in the assay on ACHN renal (10 µM); -43.5% [4.75 µM] (active) in the assay with HL-60(TB) leukemia; -21% (active) in the assay on CCRF-CEM leukemia (4.75 µM); 17.4% with CCRF-CEM leukemia (10 µM).
As for `CC(C)COC(=O)Cc1ccccc1`, the growth in the assay with HCT-15 colon (10 µM unless noted) is 109%; with HT29 colon (10 µM unless noted) it was 101%; in the assay with SNB-75 CNS (10 µM unless noted) it was 99.9%; in the assay with SNB-19 CNS (10 µM unless noted), 109%; with U251 CNS (10 µM unless noted), 101%; with PC-3 prostate (10 µM unless noted), 97.6%. In addition, the growth with SK-MEL-5 melanoma (10 µM unless noted) is 98.7%; in the assay with UACC-62 melanoma (10 µM unless noted), 107%; with LOX IMVI melanoma (10 µM unless noted), 101%; with SK-MEL-28 melanoma (10 µM unless noted), 112%; in the assay with SK-MEL-2 melanoma (10 µM unless noted) it was 113%; in the assay with EKVX NSCLC (10 µM unless noted), 109%. Further, the growth in the assay with SN12C renal (10 µM unless noted) is 94.2%; in the assay on UO-31 renal (10 µM unless noted) it was 102%; in the assay with TK-10 renal (10 µM unless noted), 95.3%; in the assay with ACHN renal (10 µM unless noted), 108%; in the assay with CAKI-1 renal, 101%; in the assay with A498 renal it was 81.1%. Further, the growth with HL-60(TB) leukemia was 109%; in the assay on CCRF-CEM leukemia (10 µM unless noted), 95.3%.
As for `CCN1C(=O)NC(=O)C(C)(N2C(=O)c3c(F)c(F)c(F)c(F)c3C2=O)C1=O` (stereo not given), the growth is 5.26% (active) in the assay on HCT-15 colon (10 µM unless noted); 6.44% (active) in the assay with HT29 colon (10 µM unless noted); 64.6% in the assay on SNB-75 CNS (10 µM unless noted); 49.3% in the assay with SNB-19 CNS (10 µM unless noted); -25.4% (active) in the assay with U251 CNS (10 µM unless noted); 12.3% in the assay with PC-3 prostate (10 µM unless noted). In addition, the growth is 54.1% in the assay on SK-MEL-5 melanoma (10 µM unless noted); 10.4% in the assay with UACC-62 melanoma (10 µM unless noted); -13.9% (active) in the assay on LOX IMVI melanoma (10 µM unless noted); -45.5% (active) with SK-MEL-28 melanoma (10 µM unless noted); 16.8% in the assay with SK-MEL-2 melanoma (10 µM unless noted); 104% with EKVX NSCLC (10 µM unless noted). The growth is 33.6% in the assay on SN12C renal (10 µM unless noted); 25.1% in the assay on UO-31 renal (10 µM unless noted); 34.5% with TK-10 renal (10 µM unless noted); -57.7% (active) with ACHN renal (10 µM unless noted); -46.7% (active) with CAKI-1 renal; 99.2% in the assay with A498 renal. Besides, the growth with HL-60(TB) leukemia is -70.3% (active); in the assay with CCRF-CEM leukemia (10 µM unless noted), 19.5%.
Take `S=P(SP(=S)(c1ccccc1)c1ccccc1)(c1ccccc1)c1ccccc1`: the growth with HCT-15 colon (10 µM unless noted) is 97%; with HT29 colon (10 µM unless noted), 101%; in the assay with SNB-75 CNS (10 µM unless noted) it was 91.2%; in the assay on SNB-19 CNS (10 µM unless noted), 103%; in the assay with U251 CNS (10 µM unless noted), 101%; in the assay with PC-3 prostate (10 µM unless noted), 93.5%. The growth was 99.9% in the assay with SK-MEL-5 melanoma (10 µM unless noted); 88.7% with UACC-62 melanoma (10 µM unless noted); 98.5% in the assay with LOX IMVI melanoma (10 µM unless noted); 111% with SK-MEL-28 melanoma (10 µM unless noted); 96.6% in the assay on SK-MEL-2 melanoma (10 µM unless noted); 97.6% in the assay with EKVX NSCLC (10 µM unless noted). For the same molecule, the growth in the assay with SN12C renal (10 µM unless noted) is 97.5%; in the assay with UO-31 renal (10 µM unless noted), 95.2%; in the assay on TK-10 renal (10 µM unless noted), 96.8%; with ACHN renal (10 µM unless noted), 99.4%; with CAKI-1 renal, 97.9%; with A498 renal, 98.3%. For the same molecule, the results for the growth with HL-60(TB) leukemia and with CCRF-CEM leukemia (10 µM unless noted) were 48.5% and -61.3% (active), respectively.
Consider `CC1(C)N(Nc2ccccc2)C(=O)C2CCCN21` (stereo not given), for which the growth with HCT-15 colon (10 µM unless noted) was 44.5%; in the assay with HT29 colon (10 µM unless noted) it was 65.7%; with SNB-75 CNS (10 µM unless noted), 50.7%; in the assay with SNB-19 CNS (10 µM unless noted), 95.4%; in the assay on U251 CNS (10 µM unless noted), 85.2%; in the assay on PC-3 prostate (10 µM unless noted), 9.48% (active). Also, the growth with SK-MEL-5 melanoma (10 µM unless noted) is 97.5%; with UACC-62 melanoma (10 µM unless noted) it was 21.7%; in the assay with LOX IMVI melanoma (10 µM unless noted), 6.21% (active); with SK-MEL-28 melanoma (10 µM unless noted) it was 79%; in the assay with SK-MEL-2 melanoma (10 µM unless noted), 84%; in the assay on EKVX NSCLC (10 µM unless noted) it was 74.4%. Further, the growth is 91.5% with SN12C renal (10 µM unless noted); 32.2% with UO-31 renal (10 µM unless noted); 59.6% with TK-10 renal (10 µM unless noted); 21% with ACHN renal (10 µM unless noted); 6.09% (active) with CAKI-1 renal; 96.5% in the assay on A498 renal. Moreover, the figures for the growth in the assay on HL-60(TB) leukemia and in the assay on CCRF-CEM leukemia (10 µM unless noted) were -31.4% (active) and 18.5%, respectively.

These data come from PubChem BioAssay (NCI).
